We go through 19 compounds from PubChem BioAssay (Tox21).

Test [1] is described as follows: qHTS RealTime-Glo MT Cell Viability Assay in HepG2 cells - 40 hour (AID 1224870). Further: nearly all actives have a fitted effect of over 50% in size. The method in brief: (§1)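 HepG2 cells (600/well) mixed with RealTime-Glo MT reagent, settled 5 h at 37 C/5% CO2 before compound addition. Nonlytic NanoLuc luminescence from viable-cell prosubstrate reduction read repeatedly during 40 h treatment at 37 C.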
(In general: qHTS replaces the single test concentration by a dilution series.)

Test [2] is described as follows: A CellTox Green Cytotoxicity Assay to monitor cytotoxicity in HEK293 cells - 40 hour (AID 1224871). Further: nearly all actives have a fitted effect of over 45% in size. The method in brief:
(§2)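 Real-time, in one plate: 600 HEK293 cells/well with dead-cell DNA dye, pinned compound after 5 h, 37 C incubation over 40 h; viable cells give no appreciable fluorescence.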

Test [3] in a line: qHTS RealTime-Glo MT Cell Viability Assay in HEK293 cells - 16 hour (AID 1224872). Further: top concentration of the series differs between compounds; nearly all actives have a fitted effect of over 50% in size. The method, boiled down: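 Tox21 10K qHTS, HEK293, 600 cells/well, RealTime-Glo reagent co-dispensed with cells; 5 h preincubation, compound by pintool, 37 C, luminescence at 0–40 h.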
Test [4] in a line: qHTS RealTime-Glo MT Cell Viability Assay in HepG2 cells - 8 hour (AID 1224873). Further: nearly all actives have a fitted effect of over 55% in size. The method, boiled down: as §1
The nature of test [5]: qHTS RealTime-Glo MT Cell Viability Assay in HEK293 cells - 40 hour (AID 1224874). Further: nearly all actives have a fitted effect of over 50% in size. Further: potency means the concentration at half of the fitted maximal effect. The following applies: RealTime-Glo luminescence; max response: stronger effect = lower value. The method in brief:
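Kinetic, non-lysing viability readout. Seed HEK293 (600/well) with reagent, incubate 5 h at 37 C/5% CO2, pin 23 nL compound in DMSO, incubate at 37 C, read luminescence at 0, 8, 16, 24, 32, 40 h.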

Test [6] in a line: A CellTox Green Cytotoxicity Assay to monitor cytotoxicity in HEK293 cells - 24 hour (AID 1224875). Further: series mostly up to about 77 µM; nearly all actives have a fitted effect of over 45% in size. The method, boiled down:
as §2

Test [7] is described as follows: A CellTox Green Cytotoxicity Assay to monitor cytotoxicity in HepG2 cells - 16 hour (AID 1224876). Further: nearly all actives have a fitted effect of over 45% in size. The method in brief: (§3)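 Cytotoxicity was tracked as dead-cell DNA fluorescence in HepG2 cells treated with test compounds at 37 C; each time-point value comes from one kinetic series spanning 0, 8, 16, 24, 32 and 40 h.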
A short description of test [8]: qHTS RealTime-Glo MT Cell Viability Assay in HepG2 cells - 32 hour (AID 1224877). Further: nearly all actives have a fitted effect of over 55% in size. The method in brief:
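Cells + NanoLuc/prosubstrate dispensed (600 cells/well) → 5 h at 37 C/5% CO2 → compounds in DMSO transferred → 40 h incubation at 37 C, luminescence read at 0, 8, 16, 24, 32, 40 h.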

Test [9] is described as follows: A CellTox Green Cytotoxicity Assay to monitor cytotoxicity in HepG2 cells - 24 hour (AID 1224878). Further: nearly all actives have a fitted effect of over 45% in size. The method in brief: as §3
Test [10] is described as follows: A CellTox Green Cytotoxicity Assay to monitor cytotoxicity in HepG2 cells - 40 hour (AID 1224879). Further: nearly all actives have a fitted effect of over 40% in size. Further: potency means the concentration at half of the fitted maximal effect. The method in brief:
as §3

“And” between values parts separate entries of the source, which are not always exact repeats. Equal entries are not always repeated. Records with an inconclusive call do not appear. A structure can be active in one record and inactive in another. Values without a mark were called inactive. The source made the active and inactive calls. The call rests on the fitted dose curve; in most records, active means well fitted curve in the direction sought with a large enough effect in the repeat runs; inconclusive means weak or mixed curves; inactive means no such curve, though single readings can be large; an effect the other way counts as inactive or inconclusive.
On the % scale 0 is the no-effect control and ±100 the full control effect.

Regarding `COC(=O)Nc1cccc(OC(=O)Nc2cccc(C)c2)c1`, the result in test [1], in test [3], in test [4] and in test [8] was inactive. The Potency result in test [2], in [6], in test [7] and in test [9] was “inactive” throughout. Further, in [5], the max response is 3.85% and -5.62%. The Potency in [10] is 49 µM (active).

As for `Nc1cccc(Cl)c1`, the compound was called inactive in [1], in test [3], in [4] and in test [8]. The Potency entry in test [2], in test [6], in [7], in [9] and in [10] was “inactive” each time. For the same compound, the Potency in test [5] is 21.9 µM (active). Moreover, the max response in test [5] was 0.922%.

For the compound `Nc1cc(Cl)cc(Cl)c1`, the compound was called inactive in test [1], in test [3], in test [4] and in [8]. For the same compound, the Potency result in test [2], in [6], in [7], in [9] and in [10] was “inactive” throughout. Besides, the max response in [5] was -2.18% and 1.19%.

On to `O=C(O)C(Br)Br`, for which the call in test [1], in [3], in test [4] and in test [8] was inactive. For the same compound, the Potency result in test [2], in test [6], in [7], in test [9] and in test [10] was “inactive” throughout. In test [5], the max response was -0.855% and 1.09%.

Consider `Cc1ccc(O)c(C)c1`, for which the call in test [1], in [3], in test [4] and in test [8] was inactive. Further, the Potency result in [2], in [6], in test [7], in test [9] and in [10] was “inactive” throughout. In test [5], the max response is 4.17% and 0.581%.

Take `O=[N+]([O-])c1ccc(Cl)cc1`: the result in [1], in [3], in test [4] and in test [8] was inactive. The Potency result in test [2], in test [6], in [7], in test [9] and in test [10] was “inactive” in each case. Moreover, the max response in test [5] was 4.49% and 2.44%.

Regarding `c1ccc2c(c1)CCCC2`, the compound was called inactive in [1], in [3], in test [4] and in [8]. The Potency entry in test [2], in test [6], in test [7], in [9] and in test [10] was “inactive” each time. In test [5], the max response is 1.92% and 10.6%.

On to `OCC(O)CCl` (stereo unspecified), for which the outcome in [1], in test [3], in [4] and in [8] was inactive. Moreover, the Potency entry in test [2], in test [6], in [7], in [9] and in test [10] was “inactive” in each case. Also, the max response in test [5] is -3.2% and 0.258%.

As for `C=CC(=O)OCCCCCC(C)C`, the result in [1], in [3], in test [4] and in test [8] was inactive. In addition, the Potency result in test [2], in test [6], in test [7], in [9] and in test [10] was “inactive” throughout. The max response in test [5] is -0.829% and 3.33%.

In the case of `Cc1ccc(N)cc1`, the outcome in test [1], in test [3], in [4] and in test [8] was inactive. For the same compound, the Potency result in test [2], in test [6], in test [7], in [9] and in [10] was “inactive” throughout. The max response in [5] is -16.7% and 1.44% and -0.523%.

Turning to `Nc1nc(N)nc(NC2CC2)n1`, the outcome in test [1], in test [3], in [4] and in test [8] was inactive. Besides, the Potency entry in [2], in test [6], in [7], in [9] and in test [10] was “inactive” each time. For the same compound, in [5], the max response is -1.36% and 9.96% and -0.244%.

For `Cc1cc(Cl)ccc1OC(C)C(=O)O` (stereo unspecified), the compound was classed as inactive in test [1], in test [3], in [4] and in test [8]. Besides, the Potency entry in test [2], in test [6], in test [7], in [9] and in [10] was “inactive” throughout. The max response in test [5] is 3.64% and -1.48%.

Regarding `Cl[C@H]1OCCO[C@@H]1Cl`, the compound was called inactive in test [1], in test [3], in test [4] and in test [8]. The Potency entry in [2], in test [6], in [7], in [9] and in test [10] was “inactive” in each case. Besides, the max response in test [5] is 9.41% and 3.91%.

As for `C=CC(=O)OCC(CC)CCCC` (stereo unspecified), the compound was classed as inactive in [1], in [3], in test [4] and in test [8]. Moreover, the Potency entry in [2], in test [6], in test [7], in test [9] and in [10] was “inactive” each time. The max response in test [5] was 13.3%.

In the case of `O=P1(NCCCl)OCCCN1CCCl` (stereo unspecified), the compound was called inactive in test [1], in test [3], in [4] and in test [8]. Further, the Potency entry in test [2], in test [6], in test [7], in test [9] and in test [10] was “inactive” in each case. Besides, the max response in [5] is 0.555% and 9.01% and 5.36%.

`Oc1ccc(Cl)cc1`: the outcome in test [1], in test [3], in test [4] and in test [8] was inactive. Moreover, the Potency entry in test [2], in [6], in test [7], in test [9] and in [10] was “inactive” each time. Further, the max response in [5] is 3.34% and 1.68% and 3.82%.

As to `CCNc1nc(Cl)nc(NC(C)C)n1`, the compound was classed as inactive in test [1], in test [3], in test [4] and in [8]. The Potency entry in test [2], in test [6], in [7], in [9] and in test [10] was “inactive” each time. In addition, in test [5], the max response was 2.47% and -5.57%.

Consider `O=[N+]([O-])c1ccc(Cl)c(Cl)c1`, for which the compound was classed as inactive in test [1], in test [3], in [4] and in [8]. Moreover, the Potency result in test [2], in test [6], in test [7], in test [9] and in test [10] was “inactive” throughout. Besides, the max response in test [5] is -5.48% and 3.8%.

In the case of `Cc1cccc(N)c1C`, the result in test [1], in test [3], in test [4] and in test [8] was inactive. The Potency entry in [2], in test [6], in test [7], in test [9] and in test [10] was “inactive” each time. In addition, in test [5], the max response is -0.402% and 10.2%.
